# Compound activity as filed in PubChem.
# Rows were chosen to be rich in hits. Some 2.9% of all compounds tested hit in one or more screens of this group.
# ADAM17 inh: inhibitors of human ADAM17; inhibition, % at 6.95 µM; AID 720648; recombinant ADAM17, EDANS/DABCYL FRET peptide cleavage; 370,000 compounds, 0.83% hits;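 active means inhibition above the mean of compounds lying between control limits plus 3 SD, set per campaign, cut at about 8.5% in these data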;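 further: 0% = DMSO-only wells as the low control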
# PLCb3 inh: inhibitors of human phospholipase C beta3 | Q01970 | inhibition, % at 12.2 µM | 370,000 compounds, 0.18% hits | Purified PLC-beta3, fluorogenic substrate, fluorescence;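 further: 0% = median of compound wells on plate and 100% = full blocker control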
# proKLK7 act: activators of human kallikrein-7 zymogen | activation, % at 7 µM | AID 652039 | 370,000 compounds, 0.9% hits | purified proKLK7, EDANS-DABCYL substrate fluorescence; 100% is mature enzyme control, 0% vehicle | P49862;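 active means activation above the mean of all tested compounds plus 3 SD, computed per campaign excluding outliers beyond control limits, cut at about 13% in these data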
# ADAM10 inh: inhibits human ADAM10; O14672; recombinant ADAM10, EDANS/DABCYL FRET peptide cleavage, 3 h; inhibition, % at 7 µM; 370,000 compounds, 0.62% hits; AID 720582;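 active means inhibition above a per-campaign cutoff equal to the mean of compounds falling between control-based bounds plus 3 SD, cut at about 20% in these data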;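 further: 0% = DMSO wells while the 100% control is not disclosed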
# PLCg1 inh: inhibitors of human phospholipase C gamma1 | P19174 | purified PLC-gamma1, fluorogenic substrate, fluorescence | 370,000 compounds, 0.84% hits | inhibition, % at 12.2 µM; in the data active means inhibition above about 9.5%
# Target sequence (P19174 whole entry, looked up): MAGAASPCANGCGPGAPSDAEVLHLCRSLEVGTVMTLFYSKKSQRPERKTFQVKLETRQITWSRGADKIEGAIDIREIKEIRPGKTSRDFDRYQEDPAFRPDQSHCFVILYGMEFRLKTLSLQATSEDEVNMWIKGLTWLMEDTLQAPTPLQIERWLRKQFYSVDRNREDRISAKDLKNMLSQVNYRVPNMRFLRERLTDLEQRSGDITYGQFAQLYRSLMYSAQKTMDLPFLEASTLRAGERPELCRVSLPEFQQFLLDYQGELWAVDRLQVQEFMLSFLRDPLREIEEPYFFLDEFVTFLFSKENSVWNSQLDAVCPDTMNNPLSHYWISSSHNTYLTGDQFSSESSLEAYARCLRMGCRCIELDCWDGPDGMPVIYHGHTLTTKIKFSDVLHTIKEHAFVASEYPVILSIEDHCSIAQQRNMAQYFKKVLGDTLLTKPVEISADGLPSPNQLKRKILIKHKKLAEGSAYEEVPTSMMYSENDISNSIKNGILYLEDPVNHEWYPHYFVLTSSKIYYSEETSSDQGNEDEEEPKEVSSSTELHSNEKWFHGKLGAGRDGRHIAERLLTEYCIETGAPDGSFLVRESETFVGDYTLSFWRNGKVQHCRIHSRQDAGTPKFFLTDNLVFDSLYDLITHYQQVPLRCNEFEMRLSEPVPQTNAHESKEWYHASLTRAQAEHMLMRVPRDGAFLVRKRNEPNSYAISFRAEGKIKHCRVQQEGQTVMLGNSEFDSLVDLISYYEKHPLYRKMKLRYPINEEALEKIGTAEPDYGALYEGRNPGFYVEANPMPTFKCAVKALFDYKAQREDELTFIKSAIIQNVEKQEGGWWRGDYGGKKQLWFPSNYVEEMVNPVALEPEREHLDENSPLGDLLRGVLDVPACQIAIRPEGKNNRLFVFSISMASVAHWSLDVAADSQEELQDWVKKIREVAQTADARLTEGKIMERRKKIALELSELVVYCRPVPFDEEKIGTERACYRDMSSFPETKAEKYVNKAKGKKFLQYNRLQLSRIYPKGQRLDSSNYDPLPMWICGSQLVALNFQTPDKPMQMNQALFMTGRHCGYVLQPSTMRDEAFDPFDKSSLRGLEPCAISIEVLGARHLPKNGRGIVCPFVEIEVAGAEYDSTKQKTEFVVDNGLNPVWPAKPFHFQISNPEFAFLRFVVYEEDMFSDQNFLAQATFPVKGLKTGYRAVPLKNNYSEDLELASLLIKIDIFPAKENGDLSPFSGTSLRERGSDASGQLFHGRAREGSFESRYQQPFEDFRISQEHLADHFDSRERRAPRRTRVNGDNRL
# PLCgamma1 ctr: PLC-gamma1 inhibition, counter-screen for PLC-beta3 hits. 3,300 compounds, 3.1% hits. purified PLC-gamma1, fluorogenic substrate, fluorescence. inhibition, % at 12.3 µM. shares compounds with PLCg1 inh; in the data active means inhibition above about 9.5%
# PLCbeta3 conf: confirmation of human PLC-beta3 inhibitors; 3,300 compounds, 1% hits; purified PLC-beta3, fluorogenic substrate fluorescence; shares compounds with PLCg1 inh; inhibition, % at 12.3 µM
# An asterisk follows results filed as active; x = no result given; ! = not active in a repeat. Unless noted, no stated cut-off is given here; in the data, active means inhibition above about 11%; inactive means the rest.
SMILES,ADAM17 inh,PLCb3 inh,proKLK7 act,ADAM10 inh,PLCg1 inh,PLCgamma1 ctr,PLCbeta3 conf
CN=C1SC(CC(=O)NCCc2ccc(OC)c(OC)c2)C(=O)N1C (stereo not drawn),6,13*!,0,-2,11*!,9.5*,6
CCOc1cc(/C=N/Nc2nnc(C)n2N)ccc1O,3,5,-1,-4,20*,-5,-1
CC(c1ccccc1)n1c(-c2ccccc2F)n[nH]c1=S (stereo not drawn),5,8,0,15,9.9*,5,2
CCOC(=O)c1nncc(-c2ccccc2)n1,4,11*,0,-2,4,-6,-2
COc1ccc(C(=O)Nc2ccc(C)cc2C(=O)c2ccccc2)cc1,2,2,0,-8,5,x,x
Cc1cccn2cc(CNC(=O)c3ccco3)nc12,5,11*,0,10,6,-8,0
O=C(O)c1ccccc1C(=O)NCc1cccnc1,7,14*,0,5,5,-5,3
CCn1c(O)c(C2=NCCCC2)c2ccccc21,0,5,1,4,9.7*,5,7
Cc1ccc(S(=O)(=O)n2ccc(-c3c(-c4ccc(F)cc4)noc3C)n2)cc1,6,3,0,12,-1,x,x
Cc1ccc(-c2csc3ncnc(NCCC(=O)O)c23)cc1C,0,-6,0,0,-3,x,x
Cc1cc2nc(CCN(Cc3cccnc3)C(=S)Nc3ccc(F)cc3)[nH]c2cc1C,0,2,0,-1,12*,-3,-6
CCOC(=O)Nc1cc(=O)c([N+](=O)[O-])c(N)[nH]1,7,13*,-1,4,4,-3,3
COc1ccc(CN2CCOCCOCCOCC2)cc1,-2,13*,0,4,8,7,4
COc1ccc(C(CC(=O)N2CCCC2)c2ccc(F)cc2)cc1 (stereo not drawn),6,2,-1,4,11*,5,4
COC(=O)CCc1sc(Nc2ccccc2)nc1-c1ccc(OC)cc1,-3,-8,0,3,-8,x,x
CC1(C)CC1C(=O)Nc1ccc([N+](=O)[O-])cc1Br (stereo not drawn),3,4,1,16,4,x,x
Cc1ccc(S(=O)(=O)N2CCC(C(=O)N3Cc4ccccc4C3)CC2)cc1,3,2,0,8,10*,-5,-1
CC(C)c1ccc(NC2CCCN(C(=O)CCc3cn[nH]c3)C2)cc1 (stereo not drawn),-7,-6,1,-9,-3,x,x
CC(Sc1nnc(CN2CCCC2)n1Cc1ccccc1)C(=O)Nc1ccccc1 (stereo not drawn),-2,-7,1,-11,3,x,x
Cc1cccc(CSc2nnc(-c3cnccn3)n2C)c1,6,2,0,14,12*,0,0
Cc1ccccc1NC(=O)COC(=O)CCC(=O)c1cccs1,2,-7,0,-8,0,x,x
COc1ccccc1NC(=O)Nc1nc(C(N)CC(C)C)cs1 (stereo not drawn),2,8,-1,-1,2,x,x
O=C(NCc1ccc2c(c1)OCO2)Nc1ccc([N+](=O)[O-])cc1,-1,0,0,-10,11*,3,5
Cc1ccc(CNC(=O)C(C)OC(=O)c2ccco2)cc1 (stereo not drawn),0,2,0,4,13*,4,2
Nn1cnnc1SCC(=O)N(C1CCCCC1)C1CCCCC1,-1,6,0,11,11*,-5,-1
SMILES,ADAM17 inh,PLCb3 inh,proKLK7 act,ADAM10 inh,PLCg1 inh,PLCgamma1 ctr,PLCbeta3 conf
CCOC(=O)c1sc(NC(=O)CCCCl)nc1C,0,5,-1,-3,9.8*,-1,-2
CCC(C)(C)NC(=O)C(c1ccc(OC)cc1)N(C(=O)CCC(=O)Nc1cc(C)on1)C1CC1 (stereo not drawn),5,2,0,2,11*,-3,0
NNC(=O)c1cccn(Cc2cccc(C(F)(F)F)c2)c1=O,-6,-9,6,-5,-7,x,x
Cc1ccnc(Sc2ccc([N+](=O)[O-])cc2[N+](=O)[O-])n1,-3,6,0,4,6,x,x
C[C@H](O)[C@@H]1C(=O)N2CCc3c([nH]c4c(-c5ccc6c(c5)OCO6)cccc34)[C@@H]2C[C@@H]1N(C)C(=O)c1ccccc1F,5,-13,1,10,-13,x,x
COc1ccc(C2Nc3ccccc3C(=O)N2Cc2ccc(C)o2)cc1COc1c(C)cccc1C (stereo not drawn),-82,-172,x,-202,-123,x,x
COc1ccc(CCNC(=O)c2ccc(OC)c(OC)c2)cc1OC,-2,-2,0,1,-1,x,x
CC(C)C[C@H](NC(=O)c1nc[nH]c1C(=O)N[C@@H](CC(C)C)C(=O)OC(C)(C)C)C(=O)OCc1ccccc1,2,3,0,6,1,x,x
CC(=O)c1cccc(NC(=O)C2C3C=CC(C3=C(c3ccccc3)c3ccccc3)C2C(=O)O)c1 (stereo not drawn),0,-13,1,2,10*,-8,-12
CCOC(=O)C1CCN(S(=O)(=O)c2ccc(OC)c(Cl)c2)CC1,-1,2,0,4,-4,x,x
Cc1nn(-c2ccccc2)c(OC(=O)c2cccs2)c1S(=O)(=O)c1ccc([N+](=O)[O-])cc1,7,20*,0,0,15*,4,5
NC(=O)c1c(N)[nH]c(C(=O)c2ccccc2)c1-c1ccccc1,5,-4,0,0,-1,x,x
COc1ccc2c(c1)[nH]c1c(=O)n(CCCN3CCOCC3)cnc12,-7,2,-1,-3,-1,x,x
O=C(/C=C/c1cccs1)Nc1ccc([N+](=O)[O-])cc1,9,5,0,16,12*,5,6
CN(CCCOC(=O)c1cc2ccccc2o1)C1CN(Cc2cn(Cc3ccc([N+](=O)[O-])cc3)nn2)S(=O)(=O)C1 (stereo not drawn),-1,4,1,6,0,x,x
CCOc1ccc(NS(=O)(=O)c2ccc(OCC(=O)NCc3ccncc3)cc2)cc1,-3,-6,1,3,1,x,x
O=C(O)c1cccc(NC(=O)C23CC4CC(C2)CC(n2cnc(Cl)n2)(C4)C3)c1,-5,1,1,10,2,x,x
CCCCn1c(N)c(N(CCOC)C(=O)CSc2nnc(-c3ccncc3)n2CCC)c(=O)[nH]c1=O,-4,-3,1,0,-4,x,x
